# Source: PubChem BioAssay (National Center for Advancing Translational Sciences (NCATS))
# Shown are actives, neighbours in structure and some others; about 7.5% of the full set was active somewhere.
# ELG1 DNA repair: ELG1-dependent DNA repair inhibition | AID 504467 | Potency, µM (titrated, usually from 46.1 µM), without a hit: at the highest dose activity change, negative = inhibition, actives largely listed as inhibitors | actives 2.3% (n = 330,000) | HEK293T ELG1-luciferase reporter, luminescence, 16 h; DNA damage induced by 5-fluorouridine; note: potency is the fitted concentration of half-maximal effect; nearly all actives have a fitted effect of over 55% in size
#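 Step one: seed 2,000 cells per well. Step two: pin-transfer compound or DMSO alongside 5-fluorouridine. Step three: incubate 16 hr, 37 °C, 5% CO2. Step four: add ONE-Glo, wait 30 min, read luminescence.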
# B2AR arrestin: recruits beta-arrestin to the human beta2-adrenergic receptor; P07550; beta-arrestin recruitment to beta2AR, cell-based reporter; Potency, µM (series often up to 46.1 µM), inactives show top-dose activation, usual class: activators; actives 0.02% (n = 330,000); AID 492947;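 note: potency is the fitted concentration of half-maximal effect; 0% = DMSO controls and full agonism = EC100 isoproterenol or metaproterenol; nearly all actives have a fitted effect of over 65% in size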
# Gal4-VP16 FLuc: inhibits Gal4-VP16 luciferase reporter, ROR gamma counter-screen; Drosophila S2 Gal4-VP16 UAS-luciferase, luminescence, 20 h; Potency, µM (series often up to 53.6 µM), inactives show top-dose activity, negative = inhibition, usual class: inhibitors; actives 3.5% (n = 310,000); AID 2546;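 note: Gal4-VP16 expression switched on by copper sulfate through the metallothionein promoter; potency is the fitted concentration of half-maximal effect; nearly all actives have a fitted effect of over 50% in size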
# RORgamma inh: blocks mouse ROR gamma transcriptional activity | AID 2551 | Drosophila S2 Gal4-RORgamma UAS-luciferase reporter, 20 h | actives 5.4% (n = 310,000) | Potency, µM (doses to about 53.6 µM), for inactives: at the top dose activity change, negative = inhibition, most hits filed as inhibitors; note: potency is the fitted concentration of half-maximal effect; nearly all actives have a fitted effect of over 60% in size
# Target sequence (P51450 whole entry, looked up, the tested form may be a part): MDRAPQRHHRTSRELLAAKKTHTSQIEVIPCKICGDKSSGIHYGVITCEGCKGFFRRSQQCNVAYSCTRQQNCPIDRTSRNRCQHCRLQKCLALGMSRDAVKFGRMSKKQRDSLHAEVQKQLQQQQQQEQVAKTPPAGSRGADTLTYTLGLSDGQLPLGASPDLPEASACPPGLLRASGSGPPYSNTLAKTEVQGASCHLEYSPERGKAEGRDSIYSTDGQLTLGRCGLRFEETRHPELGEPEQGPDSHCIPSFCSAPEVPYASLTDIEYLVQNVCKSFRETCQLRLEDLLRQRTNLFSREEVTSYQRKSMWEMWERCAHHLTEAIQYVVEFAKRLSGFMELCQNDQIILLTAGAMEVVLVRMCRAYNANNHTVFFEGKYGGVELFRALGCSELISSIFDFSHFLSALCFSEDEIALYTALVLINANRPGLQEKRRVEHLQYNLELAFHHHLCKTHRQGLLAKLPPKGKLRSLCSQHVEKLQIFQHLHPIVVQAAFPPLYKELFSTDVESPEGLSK
#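 Luminescence from a UAS-regulated Photinus luciferase reporter in stably transfected Drosophila Schneider cells is measured; decreased signal marks ROR gamma inhibition. Fusion expression is induced by 700 uM copper sulfate for 20 hr.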
# TSHR antag: human thyrotropin receptor antagonism. P16473. TSHR-expressing cells, TSH-stimulated cAMP HTRF, 2 h; stronger effect = lower value. activity change, negative = inhibition, % at 11.5 µM. actives 0.2% (n = 330,000);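 active = activity change below a set negative limit, meaning inhibition stronger than a set level, cut at about -70% in these data; inconclusive = activity change between two set negative limits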
#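 Inhibition of cAMP made by TSHR-expressing cells under TSH stimulation (4nM final, EC80; 2 h, 37 deg C) is quantified with a one-step lysis HTRF kit, anti-cAMP cryptate versus cAMP-d2.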
# * = called active by the depositor; ? = inconclusive; . = no result shown; [ ] = dose if it differs, or a comment. Unless noted, calls come from the whole dose curve; as a rule, active = well fitted curve in the direction sought with a large enough effect; inconclusive = small, poorly fitted or top-dose-only effect, or another doubt; inactive = no such curve, though single readings can be large; an effect the other way counts as inactive or inconclusive. Unless noted, % is set by controls: 0 for no effect and ±100 for the full control effect.
SMILES,ELG1 DNA repair,B2AR arrestin,Gal4-VP16 FLuc,RORgamma inh,TSHR antag
CCOC(=O)N1CCN(C(=O)c2ccc3c(c2)sc2nc(-c4ccc(OC)cc4)cn23)CC1,?,0%,-6%,37%,11
Cc1ccc2nc(-c3ccc4c(c3)OCCO4)cc(C(=O)O)c2c1,?,0%,7%[0.365 µM],5µM*,-8
COc1ccccc1NC(=O)c1cc2n(n1)C(C(F)(F)F)CC(c1ccc3c(c1)OCO3)N2 (centres undefined),16µM*,0%,-6%,-2%,-18
Cc1cc(C)cc(N(C(=O)c2cccs2)C2C=CS(=O)(=O)C2)c1 (centres undefined),-9%,0%,-11%,8%,-6
Cc1ccc(S(=O)(=O)Nc2ccccc2N(C)S(=O)(=O)c2ccc(C)cc2)cc1,-10%,0%,.,.,-75*
COc1ccc(C2CC(c3ccccc3)=NN2c2ccc(N)cc2)cc1 (centres undefined),-22%,1%,0%,-17%,4
Cc1ccc(N(C(=O)CCl)C(C(=O)NC2CCCCC2)c2cccnc2)cc1C (centres undefined),9.2µM*,0%,?,11µM*,6
Cc1ccc(CNC(=O)CCC(=O)c2cccs2)cc1,11%,0%,-3%,13µM*,4
N[C@H](Cc1ccc(O)c(O)c1)C(=O)O,.,.,-7%,1%[10 µM],.
O=C(NCCCN1CCOCC1)c1cc2c([nH]c3ccccc32)c(-c2cccc(Br)c2)n1,1.6µM*,0%,?,0%,-13
O=C(Nc1ccc(S(=O)(=O)Nc2ncccn2)cc1)C1=COCCO1,20%,-1%,.,.,-20
Cc1c(Cl)cccc1NC(=S)N(Cc1cccs1)C1CCCC1,-11%,0%,?,11µM*,1
Cc1ccc(NC(=S)N2CCN(S(=O)(=O)c3ccc(C)cc3)CC2)cc1,-5%,0%,-16%,13µM*,-9
COc1cc(NC(=S)NC(=O)c2ccco2)ccc1NC(=O)C(C)C,?,0%,-16%,-25%,5
Cc1cc(C)n(-c2nnc(NCc3ccc(Cl)cc3)nn2)n1,-10%,0%,4%,?,-5
COc1ccc(NC(=S)N2CCCC2)cc1,14%,-2%,-5%,7%,-1
CCOC(=O)c1c(NC(=O)CNCCOC)sc2c1CCCC2,-11%,0%,1.6µM*,1.3µM*,7
Cn1cc(C(=O)c2ccc(Cl)cc2Cl)cc1C(=O)O,1%,0%,2%,16%,-1
S=C(NC1CCCC1)NC1CCCC1,-11%,0%,?,2.5µM*,-6
COc1ccc(N(CC(=O)Nc2ccc(OC)c(OC)c2)S(=O)(=O)c2ccccc2)cc1Cl,?,1%,3%,30%,-13
CCOC(=O)CSc1nc2ccccc2c(=O)n1CCN1CCOCC1,?,0%,-15%,-21%,1
Cc1nc(SCC(=O)Nc2ccc(S(=O)(=O)N3CCOCC3)cc2)c2c(C)c(C)sc2n1,16µM*,0%,.,.,-3
CCN1C(=O)CS/C1=N\S(=O)(=O)c1ccc(Cl)cc1,-1%,0%,-7%,5%,-9
C[C@H](N)C(=O)N[C@@H](C)P(=O)(O)O,.,.,-1%,0%,.
O=C(Nc1ccc(CN2CCOCC2)cc1)c1cc2ccccn2n1,?,0%,20µM*,10µM*,6
SMILES,ELG1 DNA repair,B2AR arrestin,Gal4-VP16 FLuc,RORgamma inh,TSHR antag
CC1CCN(c2ccc(-c3cccc(NC(=O)C(F)(F)F)c3)nn2)CC1,?,0%,2.8µM*,?,14
COc1ccc(OC)c(NC(=S)N2c3ccccc3CC2C)c1 (centres undefined),18µM*,0%,-1%,36%,3
Cc1cc(C(=O)N/N=C/c2ccc3ccccc3c2)n[nH]1,11%,-1%,19%,0%,-8
COCC(C)n1c(SCc2ccc(C(=O)OC)cc2)nc2ccccc2c1=O (centres undefined),-3%,0%,-2%,?,-17
Cc1[nH]c2ccccc2c1C(=O)CCl,?,0%,11µM*,13µM*,5
Cc1cc(C(=O)N/N=C/C=C/c2ccc(Br)cc2)n[nH]1,-2%,-1%,2%,-22%,37
O=C(c1ccc([N+](=O)[O-])o1)N1CCOCC1,-13%,0%,-4%,16µM*,19
COc1ccc(O)c(-c2cc(-c3cccc(Br)c3)n[nH]2)c1,?,0%,?,?,1
O=c1cc(CSc2nnc(-c3cccs3)n2Cc2ccccc2)nc2sc3ccccc3n12,?,0%,14µM*,?,?
CN(C)c1ncc2nc(-c3ccccc3)c(=O)n(CCC#N)c2n1,.,.,2%,-5%,.
Cc1cc2cc3c(cc2nc1SCC(=O)N1CCCC1)OCCO3,?,-1%,4%,-10%,6
CC(/C=C/c1ccc(C)o1)=C\C(=O)O,6%,0%,?,20µM*,1
Cc1ccc(S(=O)(=O)NNc2ccccc2)cc1,12%,0%,-1%,1%,4
Cc1cc(C)n(C(=O)Cn2nc(C(F)F)cc2C)n1,-3%,0%,4%,21%,-4
CN(C)S(=O)(=O)c1ccc(NC(=S)NC(=O)c2cccs2)cc1,7%,3%,-82%,8.9µM*,0
Cc1ccc(-n2nnnc2C(Cl)c2nnnn2-c2ccc(C)cc2)cc1,6%,0%,8.9µM*,11µM*,-28
CC[C@@H](C)[C@H](NC(=O)OC(C)(C)C)c1nnc(S(=O)(=O)Cc2cc(C)ccc2C)o1,10%,-1%,?,?,?
Cc1cccc(N2C(=O)CC(c3ccc(F)cc3)C3=C2COC3=O)c1 (centres undefined),-2%,0%,4%,35%,7
O=C(c1cc(-c2cccnc2)nc2ccccc12)N1CCN(S(=O)(=O)c2cccs2)CC1,?,0%,.,.,-7
CCc1cccc(C)c1NC(=S)NCc1ccccc1,4%,-1%,32µM*,3.5µM*,11
N#Cc1cc(C#N)c(SCC(=O)N2CC(=O)Nc3ccccc32)nc1N,12µM*,-1%,.,.,0
CC(C)(C)c1ccc(/C=C/C(=O)Nc2ccc3c(c2)OCCO3)cc1,.,.,?,?,-40
COc1ccc(C2=NN(c3ccc(C(=O)O)cc3)C(c3ccc(OC)c(OC)c3)C2)cc1 (centres undefined),?,3%,-15%,7.1µM*,-13
COc1ccc(-c2nc(Cn3c(SCc4ccc(C)cc4)nc4ccncc43)c(C)o2)cc1OC,13µM*,0%,?,-36%,-12
